# Test results as given in PMC5540273 (PLoS ONE, 2017).
# Like-named read-outs stand apart in the source and are kept apart here.
# Key:
# SNARK = system: T1, SNARK; details: concentration: 1 μM, replicates: in singlicate; n = 1
# T1 construct: gene NUAK2
# SNRK = details: concentration: 1 μM, replicates: in singlicate; n = 1
# SRC = details: concentration: 1 μM, replicates: in singlicate; n = 1
# SRMS = details: concentration: 1 μM, replicates: in singlicate; n = 1
# SRPK1 = details: concentration: 1 μM, replicates: in singlicate; n = 1
# SRPK2 = details: concentration: 1 μM, replicates: in singlicate; n = 1
# SRPK3 = details: concentration: 1 μM, replicates: in singlicate; n = 1
# STK16 = details: concentration: 1 μM, replicates: in singlicate; n = 1
# STK33 = details: concentration: 1 μM, replicates: in singlicate; n = 1
# STK35 = details: concentration: 1 μM, replicates: in singlicate; n = 1
# STK36 = details: concentration: 1 μM, replicates: in singlicate; n = 1
# STK39 = details: concentration: 1 μM, replicates: in singlicate; n = 1
# SYK = details: n = 1
# SgK110 = details: concentration: 1 μM, replicates: in singlicate; n = 1
# TAK1 = system: T2, TAK1; details: concentration: 1 μM, replicates: in singlicate; n = 1
# T2 construct: gene MAP3K7
# TAOK1 = details: concentration: 1 μM, replicates: in singlicate; n = 1
# TAOK2 = details: concentration: 1 μM, replicates: in singlicate; n = 1
# TAOK3 = details: concentration: 1 μM, replicates: in singlicate; n = 1
# TBK1 = details: concentration: 1 μM, replicates: in singlicate; n = 1
# TEC = details: concentration: 1 μM, replicates: in singlicate; n = 1
# [1] = concentration: 1 μM, replicates: in singlicate
# 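Further: KINOMEscan kinase panel screen.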
structure (smiles),measurement,setting,value
COc1cc(Nc2nccc(N3CCC(NS(=O)(=O)c4ccc(NC(C)=O)cc4)CC3)n2)cc(OC)c1OC [GSK1379825],%Inh,SNARK,0%
same,%Inh,SNRK,0%
same,%Inh,SRC,35%
same,%Inh,SRMS,0%
same,%Inh,SRPK1,67%
same,%Inh,SRPK2,0%
same,%Inh,SRPK3,8%
same,%Inh,STK16,94.8%
same,%Inh,STK33,0%
same,%Inh,STK35,52%
same,%Inh,STK36,62%
same,%Inh,STK39,0%
same,%Inh,SYK; [1],37%
same,%Inh,SgK110,0%
same,%Inh,TAK1,0%
same,%Inh,TAOK1,0%
same,%Inh,TAOK2,0%
same,%Inh,TAOK3,0%
same,%Inh,TBK1,26%
same,%Inh,TEC,0%
O=C(O)C(F)(F)F.O=c1[nH]ccc2nc(N[C@@H]3CCNC3)nc(Nc3cc(Cl)cc(Cl)c3)c12 [GSK2188764],%Inh,SNARK,98.8%
same,%Inh,SNRK,6%
same,%Inh,SRC,0%
same,%Inh,SRMS,3%
same,%Inh,SRPK1,84%
same,%Inh,SRPK2,14%
same,%Inh,SRPK3,77%
same,%Inh,STK16,95%
same,%Inh,STK33,98.1%
same,%Inh,STK35,46%
same,%Inh,STK36,17%
same,%Inh,STK39,75%
same,%Inh,SYK; [1],84%
same,%Inh,SgK110,3%
same,%Inh,TAK1,99.1%
same,%Inh,TAOK1,34%
same,%Inh,TAOK2,3%
same,%Inh,TAOK3,18%
same,%Inh,TBK1,54%
same,%Inh,TEC,0%
Cl.Cl.NCC(NC(=O)c1cc(-c2cccnc2)c(-c2ccnc3[nH]ccc23)s1)c1ccccc1 (stereo not shown) [GSK1323434],%Inh,SNARK,65%
same,%Inh,SNRK,0%
same,%Inh,SRC,33%
same,%Inh,SRMS,0%
same,%Inh,SRPK1,44%
same,%Inh,SRPK2,14%
same,%Inh,SRPK3,0%
same,%Inh,STK16,26%
same,%Inh,STK33,18%
same,%Inh,STK35,0%
same,%Inh,STK36,0%
same,%Inh,STK39,64%
same,%Inh,SYK; [1],18%
same,%Inh,SgK110,0%
same,%Inh,TAK1,45%
same,%Inh,TAOK1,29%
same,%Inh,TAOK2,0%
same,%Inh,TAOK3,0%
same,%Inh,TBK1,2%
same,%Inh,TEC,27%
Cl.O=C(Nc1ccc(Oc2ccc3[nH]c(NC(=O)c4ccco4)nc3c2)cc1)Nc1cc(C(F)(F)F)ccc1F [GW683134],%Inh,SNARK,0%
same,%Inh,SNRK,0%
same,%Inh,SRC,23%
same,%Inh,SRMS,0%
same,%Inh,SRPK1,51%
same,%Inh,SRPK2,0%
same,%Inh,SRPK3,100%
same,%Inh,STK16,0%
same,%Inh,STK33,76%
same,%Inh,STK35,6%
same,%Inh,STK36,0%
same,%Inh,STK39,12%
same,%Inh,SYK; [1],31%
same,%Inh,SgK110,0%
same,%Inh,TAK1,89%
same,%Inh,TAOK1,0%
same,%Inh,TAOK2,0%
same,%Inh,TAOK3,0%
same,%Inh,TBK1,0%
same,%Inh,TEC,13%
COc1ccc(C2=C(Nc3cccc(O)c3)C(=O)NC2=O)cc1 [SB-390766],%Inh,SNARK,0%
same,%Inh,SNRK,0%
same,%Inh,SRC,0%
same,%Inh,SRMS,0%
same,%Inh,SRPK1,49%
same,%Inh,SRPK2,0%
same,%Inh,SRPK3,0%
same,%Inh,STK16,34%
same,%Inh,STK33,100%
same,%Inh,STK35,0%
same,%Inh,STK36,100%
same,%Inh,STK39,34%
same,%Inh,SYK; [1],0%
same,%Inh,SgK110,100%
same,%Inh,TAK1,0%
same,%Inh,TAOK1,0%
same,%Inh,TAOK2,1%
same,%Inh,TAOK3,0%
same,%Inh,TBK1,0%
same,%Inh,TEC,14%
N#CC1(c2cccc(C(=O)Nc3cccc(Oc4ccc5nc(NC(=O)C6CC6)sc5n4)c3)c2)CC1,%Inh,SNARK,0%
same,%Inh,SNRK,0%
same,%Inh,SRC,97.6%
same,%Inh,SRMS,15%
same,%Inh,SRPK1,0%
same,%Inh,SRPK2,0%
same,%Inh,SRPK3,0%
same,%Inh,STK16,0%
same,%Inh,STK33,16%
same,%Inh,STK35,0%
same,%Inh,STK36,0%
same,%Inh,STK39,0%
same,%Inh,SYK; [1],22%
same,%Inh,SgK110,17%
same,%Inh,TAK1,0%
same,%Inh,TAOK1,0%
same,%Inh,TAOK2,28%
same,%Inh,TAOK3,0%
same,%Inh,TBK1,15%
same,%Inh,TEC,0%
COc1ccc(NC(=O)c2ccoc2)cc1-c1ccc(C(=O)NCC2CC2)cc1 [GW810437],%Inh,SNARK,18%
same,%Inh,SNRK,12%
same,%Inh,SRC,10%
same,%Inh,SRMS,25%
same,%Inh,SRPK1,0%
same,%Inh,SRPK2,0%
same,%Inh,SRPK3,12%
same,%Inh,STK16,0%
same,%Inh,STK33,0%
same,%Inh,STK35,0%
same,%Inh,STK36,0%
same,%Inh,STK39,10%
same,%Inh,SYK; [1],12%
same,%Inh,SgK110,36%
same,%Inh,TAK1,18%
same,%Inh,TAOK1,23%
same,%Inh,TAOK2,24%
same,%Inh,TAOK3,15%
same,%Inh,TBK1,8%
same,%Inh,TEC,0%
Cc1cccc(Nc2nc(N[C@H]3CCCC[C@H]3N)ncc2C(N)=O)c1.Cl [GSK986310],%Inh,SNARK,39%
same,%Inh,SNRK,11%
same,%Inh,SRC,65%
same,%Inh,SRMS,0%
same,%Inh,SRPK1,44%
same,%Inh,SRPK2,0%
same,%Inh,SRPK3,0%
same,%Inh,STK16,24%
same,%Inh,STK33,55%
same,%Inh,STK35,28%
same,%Inh,STK36,58%
same,%Inh,STK39,12%
same,%Inh,SYK; 1 µM,99.4%
same,%Inh,SgK110,55%
same,%Inh,TAK1,90.3%
same,%Inh,TAOK1,32%
same,%Inh,TAOK2,0%
same,%Inh,TAOK3,3%
same,%Inh,TBK1,17%
same,%Inh,TEC,23%
